{"source": "PubChem BioAssay (NCATS)", "key": {"[1]": {"molecular_target": "Cellular tumor antigen p53 (Homo sapiens) (UniProt P04637)", "sequence (P04637 whole entry, looked up)": "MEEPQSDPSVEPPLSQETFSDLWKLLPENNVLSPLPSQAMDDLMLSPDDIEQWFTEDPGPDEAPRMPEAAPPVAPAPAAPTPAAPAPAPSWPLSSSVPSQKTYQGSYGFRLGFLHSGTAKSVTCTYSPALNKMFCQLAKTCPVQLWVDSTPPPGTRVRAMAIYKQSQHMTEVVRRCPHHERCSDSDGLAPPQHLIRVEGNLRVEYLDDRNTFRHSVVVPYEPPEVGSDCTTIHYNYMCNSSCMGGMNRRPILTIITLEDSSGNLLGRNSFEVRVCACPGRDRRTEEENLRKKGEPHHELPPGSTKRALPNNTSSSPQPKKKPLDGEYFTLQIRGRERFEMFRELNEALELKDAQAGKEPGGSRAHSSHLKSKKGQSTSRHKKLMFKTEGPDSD", "assay": "Primary qHTS for small molecule compounds that upregulate eGFP-tagged delta133p53alpha (in N-terminal) cells. (AID 2060322); note: nearly all actives have a fitted effect of over 75% in size; note: potency is the fitted concentration of half-maximal effect; for activation: series mostly up to about 56 µM", "conditions": "NCI-H358 eGFP-delta133p53alpha fluorescence, 24 h; activation: stronger effect = higher value", "outline": "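NCI-H358 cells pre-induced 24 h with 10 ng/ml doxycycline to express N-terminal eGFP-delta133p53alpha, then dosed 24 h at 37C without doxycycline; fixed, Hoechst-stained, GFP intensity by laser scanning cytometry, normalized to DMSO (0%) and 57.5 uM 5-azacytidine (100%).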"}, "[2]": {"molecular_target": "Aldehyde dehydrogenase, mitochondrial (Homo sapiens) (UniProt P05091)", "assay": "qHTS for Inhibitors of the Aldehyde Dehydrogenase Family (ALDH2) Primary screen (AID 2061308); note: nearly all actives have a fitted effect of over 55% in size"}}, "note": "Inconclusive results are not listed. Where a call stands in place of a potency, no number is given. A number with no mark means an inactive call. Active and inactive are the calls of the source. Calls come from the whole dose curve; as a rule, active = well fitted curve in the direction sought with a large enough effect; inconclusive = small, poorly fitted or top-dose-only effect, or another doubt; inactive = no such curve, though single readings can be large; an effect the other way counts as inactive or inconclusive."}
{"smiles": "Cc1c(-c2ccc3c(c2)OCO3)oc2ccc(C(O)C(C)O)cc12", "note": "(centres undefined)", "values": [{"measurement": "activation", "setting": "[1]", "result": -8.4, "unit": "%"}, {"measurement": "Potency", "setting": "[2]", "result": "inactive"}]}
{"smiles": "CC1CCC2C(C(=O)O)=COC(O[C@@H]3O[C@H](CO)[C@@H](O)[C@H](O)[C@H]3O)C12", "note": "(some centres undefined)", "values": [{"measurement": "activation", "setting": "[1]", "result": -3.57, "unit": "%"}, {"measurement": "Potency", "setting": "[2]", "result": "inactive"}]}
{"smiles": "CC1=C2C[C@H]3OC(=O)[C@H](O)[C@@]4(O)[C@@H](C)[C@@H](O)[C@H](O)C([C@@]2(C)[C@H](O)[C@@H](O)C1)[C@@]34C", "note": "(some centres undefined)", "values": [{"measurement": "activation", "setting": "[1]", "result": -11.5, "unit": "%"}, {"measurement": "Potency", "setting": "[2]", "result": "inactive"}]}
{"smiles": "C[C@@H]1O[C@@H](O[C@H]2[C@H](O[C@H]3[C@H](O[C@H]4CC[C@@]5(C)C(CC[C@]6(C)C5CC=C5[C@@H]7CC(C)(C(=O)O)C[C@@H](O)[C@]7(C)CC[C@]56C)[C@@]4(C)CO)O[C@H](C(=O)O)[C@@H](O)[C@@H]3O)O[C@H](CO)[C@H](O)[C@@H]2O)[C@H](O)[C@H](O)[C@H]1O", "note": "(some centres undefined)", "values": [{"measurement": "activation", "setting": "[1]", "result": -0.893, "unit": "%"}, {"measurement": "Potency", "setting": "[2]", "result": "inactive"}]}
{"smiles": "CNS(=O)(=O)c1ccccc1Nc1nc(Nc2ccc(N3CCN(C)CC3)cc2OC)ncc1Br", "values": [{"measurement": "Potency", "setting": "[1]", "result": "9.53 µM (active)"}, {"measurement": "Potency", "setting": "[2]", "result": "inactive"}]}
{"smiles": "CC(O)/C=C/C1(O)C2(C)COC1(C)CC(O)C2", "note": "(centres undefined)", "values": [{"measurement": "activation", "setting": "[1]", "result": 9.82, "unit": "%"}, {"measurement": "Potency", "setting": "[2]", "result": "inactive"}]}
{"smiles": "C[C@@H]1O[C@@H](O[C@H]2[C@H](OC(=O)C34CCC(C)(C)CC3C3=CCC5C6(C)CC(O)C(O[C@@H]7O[C@H](CO)[C@@H](O)[C@H](O)[C@H]7O)C(C)(C(=O)O)C6CCC5(C)C3(CO)CC4)O[C@H](C)[C@H](O)[C@@H]2O)[C@H](O)[C@H](O)[C@H]1O[C@@H]1OC[C@@H](O)[C@H](O)[C@H]1O", "note": "(some centres undefined)", "values": [{"measurement": "activation", "setting": "[1]", "result": -12.5, "unit": "%"}, {"measurement": "Potency", "setting": "[2]", "result": "inactive"}]}
{"smiles": "CC(C/C=C/C(C)(C)O)C1CCC(C)(O)C(O)C1", "note": "(centres undefined)", "values": [{"measurement": "activation", "setting": "[1]", "result": -11.5, "unit": "%"}, {"measurement": "Potency", "setting": "[2]", "result": "inactive"}]}
{"smiles": "COc1ccc(-c2ccc3c(N4CCOCC4C)nc(N4CCOCC4C)nc3n2)cc1CO", "note": "(centres undefined)", "values": [{"measurement": "activation", "setting": "[1]", "result": 7.14, "unit": "%"}, {"measurement": "Potency", "setting": "[2]", "result": "inactive"}]}
{"smiles": "O=C(O)CCc1nccc2c1[nH]c1ccccc12", "values": [{"measurement": "activation", "setting": "[1]", "result": 8.93, "unit": "%"}, {"measurement": "Potency", "setting": "[2]", "result": "inactive"}]}
{"smiles": "O=C(/C=C/c1ccc(O)c(O)c1)OCc1ccccc1O[C@@H]1O[C@H](CO)[C@@H](O)[C@H](O)[C@H]1O", "values": [{"measurement": "activation", "setting": "[1]", "result": 8.4, "unit": "%"}, {"measurement": "Potency", "setting": "[2]", "result": "inactive"}]}
{"smiles": "COc1cc2c(cc1O)C1(Cc3ccc4c(c3C1=O)OCO4)N(C)CC2", "note": "(centres undefined)", "values": [{"measurement": "activation", "setting": "[1]", "result": -7.63, "unit": "%"}, {"measurement": "Potency", "setting": "[2]", "result": "inactive"}]}
{"smiles": "CNCc1cc(-c2ccccc2F)n(S(=O)(=O)c2cccnc2)c1", "values": [{"measurement": "activation", "setting": "[1]", "result": 12.5, "unit": "%"}, {"measurement": "Potency", "setting": "[2]", "result": "inactive"}]}
{"smiles": "COc1cc(C(CO)C(OC2OC(CO)C(O)C(O)C2O)c2ccc(O)c(OC)c2)ccc1O", "note": "(centres undefined)", "values": [{"measurement": "activation", "setting": "[1]", "result": 20.5, "unit": "%"}, {"measurement": "Potency", "setting": "[2]", "result": "inactive"}]}
{"smiles": "COc1ccc(/C=C/C(=O)O[C@@H]2[C@@H](O)[C@@H](O)[C@H](O[C@@H]3C=C(CO)[C@H]4[C@H](O[C@@H]5O[C@H](CO)[C@@H](O)[C@H](O)[C@H]5O)OC=C[C@H]43)O[C@H]2C)cc1O", "values": [{"measurement": "activation", "setting": "[1]", "result": -6.87, "unit": "%"}, {"measurement": "Potency", "setting": "[2]", "result": "inactive"}]}
{"smiles": "CC/C=C\\CCO[C@@H]1O[C@H](CO[C@@H]2OC[C@H](O)[C@H](O)[C@H]2O)[C@@H](O)[C@H](O)[C@H]1O", "values": [{"measurement": "activation", "setting": "[1]", "result": -3.57, "unit": "%"}, {"measurement": "Potency", "setting": "[2]", "result": "inactive"}]}
{"smiles": "N#Cc1cc(F)cc(-c2nc(-c3ccccn3)no2)c1", "values": [{"measurement": "activation", "setting": "[1]", "result": -12.4, "unit": "%"}, {"measurement": "Potency", "setting": "[2]", "result": "inactive"}]}
